{"source": "PubChem BioAssay AID624273", "about": "(Broad Institute, 2012)", "note": "Hit rate of the full screen: of about 1,000 compounds, about 230 (23%) were called active. Not shown: some 1% with an inconclusive outcome. How the calls were made is not given here. The list shows a part of the results. Potency and affinity values are given separately.", "data": [{"molecular_target": "Long-chain-fatty-acid--AMP ligase FadD28 (Mycobacterium tuberculosis (strain ATCC 25618 / H37Rv)) (UniProt P9WQ59)", "sequence (P9WQ59 whole entry, looked up)": "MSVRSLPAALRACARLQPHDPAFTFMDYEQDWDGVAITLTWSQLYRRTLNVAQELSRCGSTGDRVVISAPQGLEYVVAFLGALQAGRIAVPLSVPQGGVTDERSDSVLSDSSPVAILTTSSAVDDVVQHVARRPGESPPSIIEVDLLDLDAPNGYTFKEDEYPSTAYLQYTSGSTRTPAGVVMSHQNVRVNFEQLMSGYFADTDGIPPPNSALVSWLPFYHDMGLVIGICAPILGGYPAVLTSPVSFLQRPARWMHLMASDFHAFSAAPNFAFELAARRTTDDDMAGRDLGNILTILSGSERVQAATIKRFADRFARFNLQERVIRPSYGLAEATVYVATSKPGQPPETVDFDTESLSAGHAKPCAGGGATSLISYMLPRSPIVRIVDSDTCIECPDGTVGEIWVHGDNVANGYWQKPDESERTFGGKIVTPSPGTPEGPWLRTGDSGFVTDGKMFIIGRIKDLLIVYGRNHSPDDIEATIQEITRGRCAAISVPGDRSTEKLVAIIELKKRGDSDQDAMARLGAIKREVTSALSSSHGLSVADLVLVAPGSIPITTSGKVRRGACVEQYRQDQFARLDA", "experiment": "inhibitors of FadD28 bisubstrate probe binding, dose response, biochemical, fluorescence polarization, cherry-pick (AID 624273)", "details": "series mostly up to 50 µM; activity change, negative = inhibition: at the top concentration", "values": [{"smiles": "C[C@@H]1CN([C@H](C)CO)C(=O)c2cc(NC(=O)Nc3ccc(C(F)(F)F)cc3)ccc2O[C@H]1CN(C)S(=O)(=O)c1ccccc1", "activity change, negative = inhibition": "-3.14% (inactive)"}, {"smiles": "N#CCCN(CCC#N)C(=O)C1c2ccccc2Oc2ccccc21", "activity change, negative = inhibition": "-14.3% (inactive)"}, {"smiles": "CCCCCCn1cc(C(=O)O)c(=O)c2cc(F)c(N3CCN(C)CC3)cc21", "activity change, negative = inhibition": "-6.74% (inactive)"}, {"smiles": "O=C(NNC(=O)C1CC=CCC1)c1ccccc1Cl", "note": "(stereo not given)", "activity change, negative = inhibition": "-7.49% (inactive)"}, {"smiles": "COc1ccc(CCNC(=O)CSc2nc3[nH]ncc3c(=O)n2-c2ccc(Cl)cc2Cl)cc1OC", "activity change, negative = inhibition": "6.51% (inactive)"}, {"smiles": "O=C(CSc1nnc(CNc2ccc(Cl)cc2)o1)Nc1nc2c(s1)CCCC2", "activity change, negative = inhibition": "-4.67% (inactive)"}, {"smiles": "COCC(C)N=Cc1c(O)[nH]c2ccccc12", "note": "(stereo not given)", "activity change, negative = inhibition": "-3.22% (inactive)"}, {"smiles": "CC1=C(C(=O)OCCCBr)C(c2ccc3c(c2)OCO3)NC(=O)N1", "note": "(stereo not given)", "activity change, negative = inhibition": "7.23% (inactive)"}, {"smiles": "CN1CC(C(=O)c2ccc(Cl)cc2)C(c2ccc(N(C)C)cc2)C1", "note": "(stereo not given)", "activity change, negative = inhibition": "-12.5% (inactive)"}, {"smiles": "CC(=O)Oc1ccc(-c2nc(-c3cccnc3)no2)cc1", "activity change, negative = inhibition": "-0.647% (inactive)"}, {"smiles": "COc1ncnc(-c2ccccc2)c1-c1ccccc1", "activity change, negative = inhibition": "-5.28% (inactive)"}, {"smiles": "COCC(=O)Nc1ccc(Br)cc1C", "activity change, negative = inhibition": "-4.66% (inactive)"}, {"smiles": "COc1cc(/C=N/n2c(COc3ccccc3)n[nH]c2=S)cc(OC)c1OC(C)=O", "activity change, negative = inhibition": "-3.5% (inactive)"}, {"smiles": "COc1ccc(C(=O)Nc2ccncc2)cc1OC", "activity change, negative = inhibition": "-2.23% (inactive)"}, {"smiles": "O=C(CN1C(=O)/C(=C/c2ccco2)SC1=S)NC1CCS(=O)(=O)C1", "note": "(stereo not given)", "activity change, negative = inhibition": "-10.4% (inactive)"}, {"smiles": "COc1ccc(/C=C2\\SC(=O)N(CC(=O)Nc3ccccc3O)C2=O)cc1OC", "activity change, negative = inhibition": "-6.42% (inactive)"}, {"smiles": "O=C(NCCS(=O)(=O)N1CCN(c2cccc(Cl)c2)CC1)c1cc(=O)c2ccccc2o1", "activity change, negative = inhibition": "1.84% (inactive)"}, {"smiles": "COc1cc2cc(C(N)=O)c(N)nc2cc1OC", "activity change, negative = inhibition": "-1.59% (inactive)"}, {"smiles": "Cc1nc(-c2cccs2)ccc1C(=O)O", "activity change, negative = inhibition": "-6.58% (inactive)"}, {"smiles": "COCCCNC(=S)N/N=C/c1cccc(OC)c1O", "activity change, negative = inhibition": "-6.99% (inactive)"}, {"smiles": "O=[N+]([O-])c1cccc(/C=N/n2c(C3CCCCC3)n[nH]c2=S)c1", "activity change, negative = inhibition": "-19.2% (inactive)"}, {"smiles": "CC1CCN(S(=O)(=O)c2ccc(C(=O)Nc3nnc(C4=COCCO4)o3)cc2)CC1", "activity change, negative = inhibition": "6.34% (inactive)"}, {"smiles": "O=C(COC(=O)c1cccc(S(=O)(=O)N2CCCC2)c1)Nc1cccc(Br)c1", "activity change, negative = inhibition": "-1.15% (inactive)"}, {"smiles": "CCN(CC)S(=O)(=O)c1ccc(NC(=O)COC(=O)c2ccc(Br)o2)cc1", "activity change, negative = inhibition": "-9.9% (inactive)"}, {"smiles": "O=C(CSc1nnnn1-c1ccccc1)Nc1nsc(-c2ccc(Cl)cc2)n1", "activity change, negative = inhibition": "1.71% (inactive)"}, {"smiles": "Cc1cc(S(=O)(=O)N(Cc2cccs2)Cc2ccccc2F)ccc1-n1cnnn1", "activity change, negative = inhibition": "-3.2% (inactive)"}, {"smiles": "CCNS(=O)(=O)c1cc(OC)c(Cl)cc1OC", "activity change, negative = inhibition": "-4.8% (inactive)"}, {"smiles": "O=C(Nc1nc(COc2ccccc2)cs1)c1ccccc1F", "activity change, negative = inhibition": "-18.3% (inactive)"}, {"smiles": "COc1ccc(CNC(=O)CN(Cc2ccc(OC)cc2)C(=O)CCC(=O)Nc2nccs2)cc1", "activity change, negative = inhibition": "0.987% (inactive)"}, {"smiles": "COc1cc(Cl)ccc1NC(=O)COc1ccccc1C(=O)N1CCN(c2ccc(O)cc2)CC1", "activity change, negative = inhibition": "-2.05% (inactive)"}]}]}
